Test results taken from PubChem BioAssay (EPA / NIEHS).
Calls of active or inactive are those of the source. Rule for the calls: active = hit-call score of the fitted dose curve at least 0.9, where 1 is the maximum; inactive = score below 0.9.

read-out: Vascular endothelial growth factor receptor 2 (Homo sapiens) (UniProt P35968); experiment: BSK_4H_VEGFRII: BioMAP Diversity Plus: 4H Assay for Vascular endothelial growth factor receptor 2 (VEGFR2) Biomarker Activity (AID 2283031); details: primary human endothelial cells (HUVEC); actives raise or lower the signal;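 for AC50: cell-surface VEGFR2 protein level quantified by ELISA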
In short: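 In this multiplexed HUVEC system, biomarker ELISA was performed after 24 h chemical exposure. Parallel SRB staining (TCA fixation, 560 nm) tracked cytotoxicity; DMSO served as baseline.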

SMILES	outcome	AC50
CS(=O)(=O)c1ccc([C@@H](C[C@H]2CCC(=O)C2)C(=O)Nc2cnccn2)cc1Cl	inactive	–
O=C(O)CN(CC(=O)O)CC(=O)O	inactive	–
CC1(C)C(=O)NC(=O)N1CO	inactive	–
CC(C)c1cccc(C(C)C)c1NC(=O)NS(=O)(=O)c1cc(C(C)(C)O)co1	inactive	–
CCCC(=O)O	inactive	–
C=CCCCCCCCCCCCC	inactive	–
CCCCC(CC)COP(=O)(OCC(CC)CCCC)OCC(CC)CCCC (centres undefined)	–	20 µM (active)
NC1CCCCC1	inactive	–
CC(=O)CC(c1ccccc1)c1c(O)c2ccccc2oc1=O (centres undefined)	inactive	–
C=CCc1ccc(OC)c(OC)c1	inactive	–
CCCCCCCCCC[N+](C)(C)[O-]	inactive	–
CCCCCCCC(=O)OC	inactive	–
Oc1ccc(O)cc1	inactive	–
CSc1ccc(Oc2ccc(S(N)(=O)=O)cc2CN(C)C)cc1C	inactive	–
CCc1cc(C2=C(C(=O)O)N(c3ccccc3C(F)(F)F)S(=O)(=O)c3ccccc32)cc2c1OCO2	inactive	–
NCCOCCOCCN	inactive	–
S=c1[nH]c2ccccc2s1	inactive	–
O=C(N[C@@H](c1ccccc1)[C@@H]1CCCCN1)c1cccc(C(F)(F)F)c1Cl	inactive	–
O=C1CCCCC1	inactive	–
Cc1ccc(C(C)(C)C)c(O)c1	inactive	–
CCN(CC)CCOc1ccc(C(=C(Cl)c2ccccc2)c2ccccc2)cc1	inactive	–
CC(=O)[C@@]1(O)CC[C@H]2[C@@H]3CCC4=CC(=O)CC[C@]4(C)[C@H]3CC[C@@]21C	inactive	–
CCCCC(CC)CO (centres undefined)	inactive	–
CC(=O)O[C@]1(C(C)=O)CC[C@H]2[C@@H]3C=C(Cl)C4=CC(=O)[C@@H]5C[C@@H]5[C@]4(C)[C@H]3CC[C@@]21C	inactive	–
